Source: PubChem (Broad Institute)
Only some compounds are listed: those with a hit (about 3.3% of all), similar ones and a draw of the others.
SIRT5 inh: sirtuin-5 (human) deacylase inhibition; Q9NXA8; Purified SirT5, succinyl-peptide AMC, trypsin-coupled fluorescence; inhibition, % at 15 µM; 330,000 tested, 1.1% active; in the data active means inhibition above about 15%
ERAP1 inh: inhibitors of human ERAP1 aminopeptidase; AID 652197; recombinant ERAP1, Leu-AMC fluorescence, 60 min; inhibition, % at 10.7 µM; Q9NZ08; 340,000 tested, 0.15% active;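 active means mean replicate inhibition of at least 30%, or all replicates individually reaching that 30% level; inactive means mean below 30% and not every replicate reaching it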;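 further: 0% = neutral control wells and 100% = L-leucinethiol positive control wells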
FGF22 binding: shifts melting point of recombinant human FGF22; activity (Tm shift, normalised), % at 9.99 µM; recombinant FGF22 thermal shift, SYPRO orange fluorescence; percent of sucrose octasulfate shift, DMSO zero; 340,000 tested, 1.5% active; Q9HCT0;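 active means mean Tm shift, scaled 0 neutral to 100 positive control, at about 1.3% or above, every replicate too, limit read from the data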
Target sequence (Q9HCT0 whole entry, looked up): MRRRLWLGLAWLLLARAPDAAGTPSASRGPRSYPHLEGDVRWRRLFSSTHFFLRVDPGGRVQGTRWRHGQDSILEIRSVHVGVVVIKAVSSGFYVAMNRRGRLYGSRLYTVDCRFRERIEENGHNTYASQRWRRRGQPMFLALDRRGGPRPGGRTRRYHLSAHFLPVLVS
INS-1E GSIS act: GLuc luminescence reporter in INS-1E cells, primary screen for activators of glucose-dependent secretion of insulin; INS-1E GLuc reporter insulin secretion, 2-3 h; activation, % at 16.6 µM; 370,000 tested, 0.61% active;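 active means lowest replicate activation of at least 40%, so every replicate reaches that level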;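 further: 0% = median of neutral control wells and 100% = median of IBMX positive control wells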
Casp6 inh: caspase-6 (human) enzyme inhibition; P55212; purified caspase-6, Z-VEID-R110 cleavage fluorescence; inhibition, % at 12.5 µM; 350,000 tested, 0.53% active; AID 686996;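 active means mean inhibition across replicates at least about 35%, with every replicate also reaching that limit, limit read from the data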;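 further: 0% = median of neutral control wells and 100% = no fluorescence left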
CASP1 counter: caspase-1 (human) inhibition counter-screen. shares compounds with Casp6 inh. purified caspase-1, Z-YVAD-R110 cleavage fluorescence. activity change, negative = inhibition, % at 35 µM. 100 tested, under 10 active. AID 743289;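 active means compounds lowering fluorescence whose fitted half-maximal concentration is no more than twice their top tested dose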
Active calls of the source: *; x = no result shown.

SMILES	SIRT5 inh	ERAP1 inh	FGF22 binding	INS-1E GSIS act	Casp6 inh	CASP1 counter
Cn1nc(-c2ccccn2)nc2c(=O)n(C)c(=O)nc1-2	3	16	0	15	95*	-3
Cc1cccc(NC(=O)CNC(=O)c2cccc(-n3cccc3)c2)c1C	-2	4	0	-6	83*	0
Cc1cccc(OCC(=O)NCC(=O)N/N=C/c2cc(Br)ccc2OCc2ccccc2)c1	3	-2	0	-8	7	x
CO[C@H]1CN(C)C(=O)c2cc(NC(=O)C3CC3)ccc2OC[C@H](C)N(Cc2ccc(F)cc2)C[C@@H]1C	0	2	0	3	2	x
COCC(=O)Nc1ccc2c(c1)C(=O)N(C)C[C@H](OC)[C@@H](C)CN(Cc1ccccn1)[C@H](C)CO2	3	0	x	1	-6	x
CCCCN(Cc1cccs1)S(=O)(=O)c1ccc(-c2ccc(=O)[nH]n2)s1	0	-6	0	-4	2	x
COc1ccc(NS(=O)(=O)c2ccc3c(c2)[C@H]2C=CC[C@H]2[C@@H](c2ccc(C(=O)O)cc2)N3)cc1	44*	32*	x	-24	53*	3
COc1ccc(NC(=O)CN(C)C(=O)c2cccc(-n3cccc3)c2)cc1	4	-1	x	-6	51*	-3
O=C(C[C@H]1C=C[C@@H](NC(=O)c2ccc3c(c2)OCO3)[C@@H](CO)O1)NCc1ccc(F)cc1	0	-1	x	-11	-1	x
Cc1cc(C=O)c(C)n1-c1ccc(Cl)c(C(=O)O)c1	7	32*	0	-4	54*	3
COCCn1c2nc(=O)n(-c3ccccc3)c(=O)c-2nc2ccccc21	-4	4	0	11	70*	5
Cc1cc(C(=O)O)ccc1-c1ccc(/C=C2\NC(=O)N(Cc3ccc(F)cc3)C2=O)o1	5	1	0	-3	31	x
CNC(=S)Nc1cc(C(F)(F)F)ccc1Cl	1	-1	0	-5	-2	x
O=C(COC(=O)c1ccccc1)Nc1ncc([N+](=O)[O-])s1	21*	2	1	-53	84*	-7
O=c1[nH]c(Nc2ccccc2Cl)cc2ccccc12	1	5	0	-4	88*	-9
O=C(C[C@@H]1C[C@@H]2c3cc(NC(=O)C4CCC4)ccc3O[C@@H]2[C@H](CO)O1)NCc1ccc(-c2ccccc2)cc1	3	0	0	3	-1	x
